The record followed here is PubChem BioAssay (NCATS).

Assay [1] addresses Cellular tumor antigen p53 (Homo sapiens) (UniProt P04637). As to the kind of experiment: Primary qHTS for small molecule compounds that upregulate eGFP-tagged delta133p53alpha (in N-terminal) cells. (AID 2060322). Also: nearly all actives have a fitted effect of over 75% in size. Also: potency is read from the fitted curve at half-maximal effect.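 As to activation: cells pre-induced with doxycycline then dosed without doxycycline; series mostly up to about 56 µM; 0% = DMSO vehicle and 100% = reference activator.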 The note with it: NCI-H358 eGFP-delta133p53alpha fluorescence, 24 h; activation: stronger effect = higher value. Summed up: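 NCI-H358 cells pre-induced 24 h with 10 ng/ml doxycycline for eGFP-delta133p53alpha, plated dox-free and exposed 24 h at 37C to titrated compounds. Fixed, Hoechst-stained; gated GFP peak intensity by laser scanning cytometry, normalized to DMSO (0%) and 57.5 uM 5-azacytidine (100%).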
In general terms: Quantitative high-throughput screening tests each substance at several concentrations.

The target of assay [2] is Aldehyde dehydrogenase, mitochondrial (Homo sapiens) (UniProt P05091). As to the kind of experiment: qHTS for Inhibitors of the Aldehyde Dehydrogenase Family (ALDH2) Primary screen (AID 2061308).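 Also: plate controls were vehicle for no effect and reference inhibitor for full effect; nearly all actives have a fitted effect of over 55% in size.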
In assay [3] the target is Retinaldehyde dehydrogenase 3 (Homo sapiens) (UniProt P47895). As to the kind of experiment: qHTS for Inhibitors of the Aldehyde Dehydrogenase Family (ALDH1A3) Primary screen (AID 2061315).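 Also: plate controls were DMSO vehicle for no effect and reference inhibitor for full effect.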
Assay [4] is described as follows: BET inhibitor-based combinations targeting novel dependencies in MECOM-rearranged (r) AML: SET-2 cell line (AID 2202231). Also: nearly all actives have a fitted effect of over 35% in size. Also: potency is read from the fitted curve at half-maximal effect.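 As to viability: plate controls were DMSO treated cells for no effect and wells without cells for full effect.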 The note with it: SET-2 AML cells viability, CellTiter-Glo luminescence, 48 h; viability: stronger effect = lower value, concentration not given here. The method in brief: (§1)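 AML cell lines seeded at 500 cells/well, treated with 11-point dose curves for 48 h. Viability by CellTiter-Glo luminescence, normalised to DMSO and empty wells; activity expressed as AUC and per-cell-line Z-transformed AUC.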
(In ATP-based viability assays light output follows the ATP content of the culture.)

Assay [5] is described as follows: BET inhibitor-based combinations targeting novel dependencies in MECOM-rearranged (r) AML: OCI-AML3 cell line (AID 2202232).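 Also: series mostly up to about 46 µM; plate controls were DMSO vehicle wells for no effect and wells without cells for full effect; nearly all actives have a fitted effect of over 35% in size.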 As to conditions: Potency: OCI-AML3 viability. The method in brief: as §1
Assay [6] in a line: BET inhibitor-based combinations targeting novel dependencies in MECOM-rearranged (r) AML: HNT-34 cell line (AID 2202234). Also: nearly all actives have a fitted effect of over 35% in size. Also: potency is read from the fitted curve at half-maximal effect. Summed up:
(§2)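 Cells at 500/well were exposed for 48 hr to MIPE v5.0 drugs as 11-point dose curves. Viability was read by CellTiter-Glo luminescence and normalized to DMSO and empty-well controls. Activity was expressed as AUC and per-cell-line Z-AUC.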

Assay [7] can be described thus: BET inhibitor-based combinations targeting novel dependencies in MECOM-rearranged (r) AML: AML-194 cell line (AID 2202237; also: nearly all actives have a fitted effect of over 40% in size; also: potency is read from the fitted curve at half-maximal effect). The method in brief: as §1
Assay [8] can be described thus: BET inhibitor-based combinations targeting novel dependencies in MECOM-rearranged (r) AML: MV-4-11 cell line (AID 2202233). Also: nearly all actives have a fitted effect of over 45% in size. Also: potency is read from the fitted curve at half-maximal effect. The method in brief:
as §2

The nature of assay [9]: BET inhibitor-based combinations targeting novel dependencies in MECOM-rearranged (r) AML: UCSD-AML1 cell line (AID 2202235). Also: nearly all actives have a fitted effect of over 40% in size. Also: potency is read from the fitted curve at half-maximal effect. The method in brief:
as §2

The nature of assay [10]: BET inhibitor-based combinations targeting novel dependencies in MECOM-rearranged (r) AML: AML-191 cell line (AID 2202236; also: nearly all actives have a fitted effect of over 35% in size; also: potency is read from the fitted curve at half-maximal effect). The method in brief: as §1

Where “and” joins values, the source holds several entries; their conditions need not be identical. Identical values can stand only once. Records with an inconclusive call do not appear. Unmarked numbers belong to inactive results. Calls of active or inactive are those of the source. Calls follow the shape of the dose curve; as a rule, active = well fitted curve in the direction sought with a large enough effect; inconclusive = small, poorly fitted or top-dose-only effect, or another doubt; inactive = no such curve, though single readings can be large; an effect the other way counts as inactive or inconclusive.

Cellular tumor antigen p53 (Homo sapiens), sequence (P04637 whole entry, looked up): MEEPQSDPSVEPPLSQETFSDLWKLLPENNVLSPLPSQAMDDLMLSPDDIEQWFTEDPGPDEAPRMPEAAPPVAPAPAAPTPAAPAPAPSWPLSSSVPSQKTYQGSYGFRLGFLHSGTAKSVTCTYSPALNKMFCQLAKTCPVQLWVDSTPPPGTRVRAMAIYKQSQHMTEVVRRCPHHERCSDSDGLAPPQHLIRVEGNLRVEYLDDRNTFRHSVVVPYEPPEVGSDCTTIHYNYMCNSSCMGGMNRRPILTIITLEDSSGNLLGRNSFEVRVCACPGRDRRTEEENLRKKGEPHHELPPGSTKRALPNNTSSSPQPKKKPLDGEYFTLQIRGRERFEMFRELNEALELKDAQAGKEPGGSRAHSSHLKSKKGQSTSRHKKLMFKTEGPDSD

Take `COc1cc(CNC(=O)CCCC/C=C/C(C)C)ccc1O`: in assay [1], the activation is -7.14%. For the same compound, the Potency result in assay [2], in assay [3] and in assay [5] was “inactive” each time. Also, the values for the Potency in [4], in [6] and in assay [7] were 14.8 µM (active), 6.61 µM (active) and 10.5 µM (active), respectively.

For `Cn1cnc(-c2cc3nccc(Oc4ccc(NC(=S)NC(=O)Cc5ccccc5)cc4F)c3s2)c1`, the activation in assay [1] was -7.76% and 19.6%. Besides, the Potency entry in assay [2] and in assay [3] was “inactive” in each case. In assay [4], the viability is 78.9%. The results for the Potency in assay [8] and in assay [6] were 0.105 µM (active) and 3.72 µM (active), respectively.

On to `Cc1cccc(CC(=O)N2CCc3c2ccc(-c2cn(C)c4ncnc(N)c24)c3F)n1`, for which, in [1], the activation was 0.893%. For the same compound, the Potency entry in assay [2] and in assay [3] was “inactive” in each case. In addition, the Potency in assay [4] is 5.9 µM (active); in assay [8] it was 5.9 µM (active); in [6] it was 4.17 µM (active).

`CC(C)(C)C(=O)CN1C(=O)[C@H](NC(=O)Nc2cccc(C(=O)O)c2)CN(C2CCCCC2)c2ccccc21`: the activation in assay [1] is -7.67%. In addition, the Potency entry in assay [2], in assay [3], in assay [8], in assay [6], in assay [9] and in assay [10] was “inactive” throughout. Moreover, the Potency result in assay [7] was “inactive”. Further, the viability in [4] is 110%.

Consider `Cc1cc(-c2cc(OC(=O)c3ccccc3)ccc2Cl)cc2nnc(Nc3ccc(OCCN4CCCC4)cc3)nc12`, for which, in assay [1], the activation is -29.5%. The Potency entry in assay [2], in assay [3], in assay [8] and in assay [10] was “inactive” each time. Further, in [4], the viability was 115%. Further, the Potency in [6] is 0.456 µM (active).

On to `COc1ccc(C(=O)C2CCN(CC(=O)N(Cc3nc4c(c(=O)[nH]3)COCC4)CC3CC3)CC2)cc1`, for which, in [1], the activation is 25.7%. The Potency result in [2], in assay [3], in assay [8], in assay [6], in assay [9] and in [7] was “inactive” throughout. The viability in assay [4] was 110%.

Turning to `CC1(C)CNc2cc(NC(=O)c3cccnc3NCc3ccncc3)ccc21`, the activation in [1] was -11.7% and 7.64%. For the same compound, the Potency result in [2], in assay [3], in assay [5] and in assay [7] was “inactive” each time. In addition, the viability in assay [4] is 63%.

With `Cc1sc2c(c1C)C(c1ccc(Cl)cc1)=N[C@@H](CC(=O)Nc1ccc(OCCOCCOCCOCCNc3cccc4c3C(=O)N(C3CCC(=O)NC3=O)C4=O)cc1)c1nnc(C)n1-2` (stereo partly drawn), the activation in [1] was 59%. In addition, the Potency entry in assay [2] and in assay [3] was “inactive” throughout. The Potency in [4] is 1.05 µM (active); in [8], 0.0417 µM (active); in assay [6], 0.0148 µM (active); in [9] it was 0.0209 µM (active); in assay [10], 0.0833 µM (active); in assay [7] it was 0.0525 µM (active).

Consider `CNC(=O)c1ccccc1Nc1nc(Nc2ccc3c(c2OC)CCC[C@@H](N2CCN(CCO)CC2)C3)ncc1Cl`, for which the figures for the Potency in assay [1] and in assay [4] were 9.53 µM (active) and 18.6 µM (active), respectively. Moreover, the Potency entry in [2], in assay [3], in assay [8], in assay [6], in assay [9] and in [10] was “inactive” in each case. Besides, the Potency result in assay [7] was “inactive”.

For `NS(=O)(=O)c1cc(Cl)c(Cl)c(S(N)(=O)=O)c1`, the activation in assay [1] is -9.17% and 1%. Also, the Potency entry in assay [2], in assay [3], in assay [5], in [9], in assay [10] and in assay [7] was “inactive” each time. In [4], the viability was 115%.

For `Cc1ncc(Cl)cc1NCc1ccc(C(=O)NC(CC2CCCC2)C(=O)NC2CC2)s1` (stereo not drawn), the activation in assay [1] is 3%. Also, the Potency entry in assay [2] and in assay [3] was “inactive” throughout. Also, the viability in assay [4] is 107%. The Potency is 18.6 µM (active) in assay [8], 0.833 µM (active) in assay [9] and 5.9 µM (active) in assay [10].

On to `Cc1c(NC(=O)c2ccc(C(C)(C)C)cc2)cccc1-c1cn(C)c(=O)c(Nc2ccc(C(=O)N3CCOCC3)cc2)n1`, for which, in [1], the activation was 63.1% and -9.82%. Also, the Potency entry in [2], in [3], in assay [5], in assay [9] and in [7] was “inactive” each time. The Potency in [4] is 16.6 µM (active).

As for `CNc1nc(Nc2ccc(C(=O)N3CCOCC3)cc2OC)ncc1Cl`, the activation in assay [1] was -0.44% and -2.68%. For the same compound, the Potency entry in [2], in assay [3], in [5], in assay [10] and in assay [7] was “inactive” each time. In addition, in assay [4], the viability is 93.5%.

Turning to `CCOc1ccn(-c2ccc(F)cc2)c(=O)c1C(=O)Nc1ccc(Oc2ccnc(N)c2Cl)c(F)c1`, the activation in [1] was 49.1%. Besides, the Potency result in assay [2], in [3] and in assay [9] was “inactive” each time. The viability in assay [4] was 104%. The Potency in assay [8] was 1.48 µM (active); in assay [6] it was 11.8 µM (active); in [10], 8.33 µM (active).

As for `CN(C)C(=O)c1ccc(S(=O)(=O)c2ccc(NC(=O)[C@@](C)(O)C(F)(F)F)c(Cl)c2)cc1`, the activation in assay [1] was 17.9% and -11.6%. Also, the Potency entry in [2], in [3] and in assay [9] was “inactive” in each case. The Potency in assay [4] is 7.42 µM (active); in assay [8], 4.68 µM (active).

In the case of `CC[C@H](C)C(=O)O[C@H]1C[C@@H](C)C=C2C=C[C@H](C)[C@H](CC[C@@H]3C[C@@H](O)CC(=O)O3)[C@H]21`, the activation in assay [1] is -14.1% and 11.5% and 5.34%. For the same compound, the Potency result in assay [2], in assay [3] and in [7] was “inactive” in each case. Moreover, the viability in assay [4] is 109%. In addition, the results for the Potency in [8], in [6] and in assay [10] were 10.5 µM (active), 5.9 µM (active) and 10.5 µM (active), respectively.

`O=C(Nc1ccccc1-c1cn2c(CN3CCNCC3)csc2n1)c1cnc2ccccc2n1`: the activation in assay [1] is -29.5%. The Potency result in assay [2] and in [3] was “inactive” each time. The Potency in [4] is 8.33 µM (active); in [8], 5.25 µM (active); in [6], 20.9 µM (active); in assay [9] it was 8.33 µM (active); in [10], 7.42 µM (active); in assay [7], 8.33 µM (active).

As for `NC(=O)c1cccc(-c2cc(Nc3ccc(OC(F)(F)F)cc3)ncn2)c1`, the activation in [1] is -25.2% and 10.7%. The Potency entry in assay [2] and in assay [3] was “inactive” each time. Moreover, the Potency in assay [4] is 20.9 µM (active); in [8] it was 16.6 µM (active); in assay [6], 1.86 µM (active).

The viability is a read-out of living cells in per cent, often relative to untreated cells.
